Laboratory results reported in PubChem BioAssay (NCATS).
Records with an inconclusive call do not appear. Entries that show only a call come without a potency. Active and inactive are the calls of the source. Calls come from the whole dose curve; as a rule, active = well fitted inhibition curve with a large enough effect; inconclusive = small, poorly fitted or top-dose-only effect; inactive = no such curve, though single readings can be large or run the other way. Where a SMILES comes first, the peptide text is derived from it. The star is where a group is joined. AMC = Cc1cc(=O)oc2cc(N*)ccc12; Cbz = O=C(OCc1ccccc1)*

Test system: Zika virus NS2B-NS3 protease (unlinked complex)
Assay: Primary screen GU Rhodamine qHTS for Zika virus inhibitors: Unlinked NS2B-NS3 protease assay (AID 1347159); note: nearly all actives have a fitted effect of over 60% in size
Conditions: Recombinant ZIKV NS2B-NS3 protease, Rhodamine110 substrate fluorescence; series mostly up to 107 µM
Method in brief: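 Noncovalent NS2B hydrophilic domain/NS3 protease complex (25 nM final) in 10 mM Tris-HCl pH 8.0, 0.01% Tween 20, preincubated 15 min with compounds (up to 114 microM), then 1.5 microM Rhodamine110 substrate. Fluorescence change over 15 min fitted to 4-parameter Hill.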
Potency is the fitted concentration of half-maximal effect.

| SMILES | Potency |
| --- | --- |
| C=Cc1ccc(O[C@@H]2O[C@H](CO[C@@H]3O[C@@H](C)[C@H](O)[C@@H](O)[C@H]3O)[C@@H](O)[C@H](O)[C@H]2O)cc1 | inactive |
| COC(=O)[C@]1(C)CCC[C@@]2(C)C(=O)CC[C@H]3C(=O)C=C(CC[C@@H]21)C3O (some centres undefined) | inactive |
| CN1CCN(c2nc(-c3ccc(C(=O)NC4(C(=O)NCC#N)CCCCC4)cc3)cs2)CC1 | inactive |
| COc1cc(O)cc2c1C(=O)OC(C)C2 (centres undefined) | inactive |
| C/C1=C\CC(C)(C)/C=C/C/C(C(=O)O)=C/CC1 | 14.1 µM (active) |
| CC(C)=CCc1cc(O[C@@H]2O[C@H](CO[C@@H]3OC[C@](O)(CO)[C@H]3O)[C@@H](O)[C@H](O)[C@H]2O)ccc1O | inactive |
| CC1CCC2(C)CCC3(C)C(=CCC4C5(C)CCC(O)C(C)(C(=O)O)C5CCC43C)C2C1C (centres undefined) | 8.91 µM (active) |
| COc1cc(/C=C/C(=O)O[C@@H]2C[C@](O)(C(=O)O)C[C@@H](O)[C@H]2O)ccc1O | inactive |
| COc1cc(C(=O)OC[C@@]2(O)CO[C@@H](O[C@H]3[C@H](Oc4ccc(O)cc4)O[C@H](CO)[C@@H](O)[C@@H]3O)[C@@H]2O)cc(OC)c1O | inactive |
| CC1(C(=O)O)CCCC2(C)C3CC4C5CC3(CCC12)CC45C (centres undefined) | 10 µM (active) |
| CCCC(=O)Nc1cccc(NC(=O)c2ccccc2Br)c1 | inactive |
| COc1c(-c2ccc(O)cc2)cc(OC)c2c1oc1cc(O)c(OC3OC(CO)C(O)C3O)cc12 (centres undefined) | 15.8 µM (active) |
| Cc1cc(O[C@@H]2O[C@H](COC(=O)CC(=O)O)[C@@H](O)[C@H](O)[C@H]2O)c(C(C)C)cc1O | inactive |
| CC/C=C/C(O)C(O)C1=C(C)C(=O)C2(O1)C(=O)NC(OC)(C(=O)c1ccccc1)C2O (centres undefined) | inactive |
| C=C(C)[C@H]1CC[C@]2(C(=O)O)CC[C@]3(C)C(CCC4[C@@]5(C)CCC(=O)C(C)(C)C5CC[C@]43C)C12 (some centres undefined) | 7.08 µM (active) |
| C=C1CCC2C(C)(C)CC(O)CC2(C)C1CCC(C)CCOC(=O)CCC(=O)O (centres undefined) | 2.51 µM (active) |
| COc1cccc(C)c1C(=O)O[C@@H]1C[C@H](O[C@H]2[C@H](O)C[C@H](O[C@@H]3CCC[C@H]4[C@H]3C=C[C@@H]3CCCC/C=C/[C@H]5C=C(C(=O)O)[C@@H](C)C[C@@]56OC(=O)C(=C6O)OC(=O)[C@@]34C)O[C@@H]2C)O[C@H](C)[C@H]1O | inactive |
| COc1ccc(O[C@@H]2O[C@H](CO)[C@@H](O)[C@H](O)[C@H]2O)cc1OC | inactive |
| COc1ccnc(CCc2nc3ncccc3[nH]2)c1 | inactive |
| CC1(C)C=Cc2c(ccc3c2N=C2C(C)(C)[C@@H]4C[C@]56CCCN5C(=O)[C@@]4(C[C@]23O)NC6=O)O1 | inactive |

| SMILES | Potency |
| --- | --- |
| CC(=O)OC1CCC2(C)C(CCC3(C)C2CC=C2C4CC(C)(C)CCC4(C)CCC23C)C1(C)C(=O)O (centres undefined) | 7.08 µM (active) |
| CC1(C)[C@@H]2CC=C(CO[C@@H]3O[C@H](CO[C@@H]4OC[C@H](O)[C@H](O)[C@H]4O)[C@@H](O)[C@H](O)[C@H]3O)[C@H]1C2 | inactive |
| COC(=O)[C@H](O)[C@H]1C(C)(C)[C@H](OC(C)=O)[C@@]2(O)C(=O)[C@]1(C)C1CC[C@]3(C)C(CC(=O)O[C@H]3c3ccoc3)[C@]13O[C@@H]32 (some centres undefined) | inactive |
| C=C1CCC2[C@@](C)(C(=O)O)CCC[C@@]2(C)[C@@H]1CCc1ccoc1 (some centres undefined) | 10 µM (active) |
| CC/C=C\[C@H](O)[C@H](O)C1=C(C)C(=O)[C@]2(O1)C(=O)N[C@@](O)(C(=O)c1ccccc1)[C@@H]2O | inactive |
| COc1cc(/C=C/C(=O)OCC2OC(OC3(CO)OC(CO)C(O)C3O)C(O)C(O)C2O)ccc1O (centres undefined) | inactive |
| C=C1CCC2C(C)(C)CC(=O)CC2(C)C1CCC(C)CCO (centres undefined) | 20 µM (active) |
| CC1CCC23COC(=O)C2=CC(O)CC3C1(C)CCc1ccoc1 (centres undefined) | inactive |
| CC(C)CC(=O)NCCn1cc(C(=O)O)c(=O)cc1C(O)c1ccccc1 (centres undefined) | inactive |
| CC(/C=C/C=C(\C)C(=O)O[C@@H]1O[C@H](CO[C@@H]2O[C@H](CO)[C@@H](O)[C@H](O)[C@H]2O)[C@@H](O)[C@H](O)[C@H]1O)=C\C=C\C=C(C)\C=C\C=C(/C)C(=O)O[C@@H]1C[C@](O)(C(=O)O)C[C@@H](O)[C@H]1OC(=O)/C=C/c1ccc(O)c(O)c1 | 1.78 µM (active) |
| Cc1cc(=O)oc2cc(NC(=O)[C@H](CCC(=O)O)NC(=O)[C@H](CC(C)C)NC(=O)[C@H](CC(C)C)NC(=O)OCc3ccccc3)ccc12 (Cbz-Leu-Leu-Glu-{AMC}) | inactive |
| CC1(C)CC[C@]2(C(=O)O)CC[C@]3(C)C(=CCC4[C@@]5(C)CC[C@H](O[C@H]6O[C@H](C(=O)O)[C@@H](O)[C@H](O[C@@H]7O[C@H](CO)[C@H](O)[C@H](O)[C@H]7O)[C@H]6O)C(C)(C)C5CC[C@]43C)[C@@H]2C1 (some centres undefined) | 8.91 µM (active) |
| CC1=COC(OC2OC(CO)C(O)C(O)C2O)C2C(CO)CC(OC(=O)/C=C/c3ccc(O)cc3)C12 (centres undefined) | inactive |
| CC1CC=C2C1CC1(O)C(=O)CC2(C)C1(C)CO (centres undefined) | 35.5 µM (active) |
| O=C(O)[C@H](Cc1ccccc1)Oc1ccc(-c2ccccc2)cc1 | 35.5 µM (active) |
| C=CC(C)(O)CC/C=C(\C)COC1O[C@H](CO)[C@@H](O)[C@H](O)[C@H]1O (some centres undefined) | 12.6 µM (active) |
| COCc1c(O)c(C(=O)O)c(C)c2c1OC(=O)c1c(C)cc(O)c(CO)c1O2 | 28.2 µM (active) |
| Nc1nc(COC(=O)c2ccc([N+](=O)[O-])cc2)nc(Nc2ccccc2)n1 | inactive |
| COC1CC(O[C@H]2CC[C@@]3(C)C(=CC[C@]4(O)C3[C@H](O)[C@@H](O)[C@]3(C)[C@@H]([C@H](C)O)CC[C@@]34O)C2)OC(C)C1OC1CC(OC)C(OC2CC(OC)C(OC3OC(C)C(OC4OC(CO)C(O)C(O)C4O)C(OC)C3O)C(C)O2)C(C)O1 (some centres undefined) | inactive |
